# Reference: PubChem BioAssay (NCI)
# Several values for one entry are separate records, joined by “and”; a condition that tells them apart may be missing. Equal values may be shown once. The panel holds about 83,000 compounds, 20% with a hit somewhere; the sample as a whole holds those more often.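 Cell lines were cultured in 96-well plates, exposed to a single compound concentration, and assessed for percent growth 48 hours later.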 Values without a mark were called inactive. Activity calls are given as the source filed them.
# System: SK-MEL-5 melanoma
# Test: NCI-60 one-dose screen, 48 h (100 = growth as untreated, 0 = no growth, -100 = all killed)
# Conditions: 10 µM
# Protocol: Growth inhibition of the SK-MEL-5 human tumor cell line is measured as a screen for anti-cancer activity. Cells are grown in 96 well plates and exposed to the test compound for 48 hours. Compounds are tested at a single concentration, which is 10^-5 M for most compounds. The reported endpoint is percent growth (GI% or GIPRCNT), where numbers from 0 - 100% represent growth inhibition, and numbers from -100% - 0 represent cell death. For example, a value of 40 represents 60% growth inhibition. A value of 0 means no net growth occurred over the course of the experiment. A value of -40 indicates 40% of cells at the beginning of the experiment died by the end of the experiment. A value of -100 means all cells are dead at the end of the experiment.
# NCI-60 Human Tumor Cell Lines Screen was performed using the standard one-dose NCI protocol, which is described in more detail at https://dtp.cancer.gov/discovery_development/nci-60/default.htm.
# Compounds with GIPRCNT values below 10 were considered active. Activity score was based on GIPRCNT using the following formula: […]
# Score is 0 for GIPRCNT values of 100 or above, 50 for GIPRCNT values of 0, and 100 for GIPRCNT values of -100.
row,SMILES,growth
1,O=C(O)CCCc1ccc(N(CCCl)CCCl)cc1,93% and 88.4%

# Same assay, conditions: 10 µM unless noted
row,SMILES,growth
1,COc1c(O)cc2c(c1OC)-c1ccc(SC)c(=O)cc1C(NC(C)=O)CC2 (stereo not given),-28.2% (active)
2,COc1cc(C=C2C(=O)NC(=O)NC2=O)ccc1O,109%
3,C[C@@]12CCCc3coc(c31)C(=O)c1cc3c(cc12)C(=O)C1=C(NCCS1(=O)=O)C3=O,-98% (active)
4,NC(N)=NC(N)=Nc1ccc(Cl)cc1,108%
5,Cc1ccc(N2CCN(CCC#N)CC2)cc1,82%
6,N#CCCc1ccccc1,99.6%
7,Oc1cc(N2CC2)c(O)cc1N1CC1,-95% (active)
8,C[C@]12CC[C@H]3[C@@H](C[C@@H]4SC(Nc5ccccc5)=N[C@@]45C/C(=N/O)CC[C@]35C)[C@@H]1CCC2=O,84.5%
9,COc1cc2c(c(OC)c1OC)-c1ccc(O)cc1[C@@H](NC(C)=O)CC2,-24.2% (active) and -61.7% (active)
10,COC12CC3C4=CCOC5CC(=O)N6c7ccccc7C1(CCN2C4)C6C53 (stereo not given),110%
11,Nc1ccc(P(=O)(O)O)cc1,110% and 107%
12,Cn1cc(-c2csc(-c3cn(CCCCN4CCOCC4)c4ccc(F)cc34)n2)c2cccnc21,48.1%
13,COC(=O)[C@@H](C)C[C@H](Cc1ccccc1)NC(=O)c1cccc([C@@H](C[C@H](C(C)C)N(C)C(=O)[C@@H](NC(=O)[C@H]2CCCCN2C)C2CC2)OC(C)=O)n1,-22.6% (active)
14,CCN1C(=O)CC(=O)N(CC)C1=S,96.8%
15,COCC1OC2OC3C(COC)OC(OC4C(COC)OC(OC5C(COC)OC(OC6C(COC)OC(OC7C(COC)OC(OC8C(COC)OC(OC1C(O)C2O)C(O)C8O)C(O)C7O)C(O)C6O)C(O)C5O)C(O)C4O)C(O)C3O (stereo not given) (tested in a mixture with another compound),103%
16,CCCC[C@H]1C(=O)O[C@H](C)[C@H](NC(=O)c2cccc(NC=O)c2O)C(=O)O[C@@H](C)[C@@H]1OC(=O)CC(C)C,-5.18% (active)
17,O=c1c2ccccc2nc(-c2ccccc2Cl)n1-c1nnc(C(F)(F)F)s1,9.47% (active)
18,CC1=C([Te]c2ccccc2)C(=O)c2ccccc2C1=O,-95% (active)
19,CCC(Br)(CC)C(=O)NC(N)=O,99.2%

row,SMILES,growth
1,ClCc1ccc(Cl)c(Cl)c1,92.2%
2,N#CC(C#N)=C(C#N)C#N,102%
3,O=c1[nH]c(=O)n(Cl)c(=O)n1Cl,103% and 93.7%
4,CC(=O)OC1CC2(O)C(CCC3(C)C(c4ccc(=O)oc4)CCC32O)C2(C)CCC(OC3OC(CO)C(O)C(O)C3O)C=C12 (stereo not given),-91.9% (active)
5,COc1ccc(N)cc1N,105%
6,C[C@]12CC[C@H]3[C@@H](CC=C4c5nc(-c6ccc(Br)cc6)sc5CC[C@@]43C)[C@@H]1CC[C@@H]2O,97.1%
7,CC12CCC3C(CCC4CC(O)CCC43C)C1CCC2=O (stereo not given),101%
8,Cc1cc(NC(=O)NCCCOc2ccc(N3C(N)=NC(N)=NC3(C)C)cc2Cl)ccc1S(=O)(=O)F,22.6%
9,O=C(O)C(Br)CBr (stereo not given),98.8%
10,N#CC(NC(=O)CCl)=C(Cl)Cl,25.4%
11,CC[C@H](C)[C@H](NC(=O)[C@H]1CCCCN1C)C(=O)N(C)[C@H](C[C@@H](OC(C)=O)c1cccc(C(=O)N[C@@H](Cc2ccccc2)C[C@H](C)C(=O)OC)n1)C(C)C,-14.5% (active)
12,NC(=O)c1c(Br)c(Br)c(Br)c(Br)c1C(=O)O (tested in a mixture with another compound),95.2% and 101%
13,CC[C@H](C)[C@H](NC(=O)[C@H]1CCCCN1C)C(=O)N(C)[C@H](C[C@@H](OC(C)=O)c1nc(C(=O)NC23C4C5C2C2C3C4C52C(=O)OC)cs1)C(C)C (stereo not given in full),-56.9% (active)
14,COC(=O)C1=CCCN(C)C1,102%
15,CC1(C)C2CCC1(CS(=O)(=O)O)C(=O)C2 (stereo not given),105% and 115%
16,CC[C@H](C)[C@H](NC(=O)c1cnccn1)C(=O)N(C)[C@H](C[C@@H](OC(C)=O)c1nc(C(=O)N[C@@H](Cc2ccccc2)C[C@H](C)C(=O)OC)cs1)C(C)C,0.869% (active)
17,C=CCOC(=O)C(Br)CC (stereo not given),99.3%
18,O=[N+]([O-])c1ccc(P(=O)(O)O)cc1,109%
19,NC1CN2CCC1CC2 (stereo not given),110%

# Same assay, conditions: 75 µM
row,SMILES,growth [%]
1,O=C(O)CCCc1ccc(N(CCCl)CCCl)cc1,38.6
